# ATXN2 expr inh: ATXN2 expression inhibition | AID 1745845 | Potency, µM (titrated, usually from 57 µM), for inactives: top-dose activity change, negative = inhibition, usual class: inhibitors | 360,000 compounds, 0.72% hits | HEK-293 ATXN2-luciferase reporter, luminescence, 24 h; note: % is set by controls: 0 for no effect and ±100 for the full control effect; nearly all actives have a fitted effect of over 55% in size
#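 ATXN2-luciferase reporter cells (luciferase flanked by upstream and downstream ATXN2 gene portions) were treated 24 h at 37 °C with compounds at up to 57 uM. SteadyGlo luminescence gave expression; GF-AFC fluorescence gave viability.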
# HepG2 viability: kills HepG2 cells in TGF-b inhibitor counter-screen; AID 588856; 410,000 compounds, 0.76% hits; HepG2 CAGA-GFP viability, ATP luminescence, 18 h; Potency, µM (top dose mostly 46.1 µM), for the others: top-dose activity change, negative = cytotoxicity, hits mostly cytotoxic
#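 HepG2 CAGA-GFP cells (1000/well, DMEM with 1% FBS) received compound, then TGF-beta at 500 pg/mL final, and were incubated 18 hours at 37 degrees C. Viability was read by CellTiter-Glo luminescence. Media-only wells were set as complete cell-killing and DMSO as no toxicity.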
# KB-V1 cytotox: KB-V1 MDR subline cytotoxicity; KB-V1 MDR cells viability, CellTiter-Glo, 72 h; Potency, µM (series often up to 46.1 µM), most hits filed as cytotoxic; 400,000 compounds, 3.4% hits; note: % is set by controls: 0 for no effect and ±100 for the full control effect; nearly all actives have a fitted effect of over 60% in size
#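 qHTS viability screen in drug-selected KB-V1 MDR cells: 72 h compound treatment at 37 degrees C, ATP luminescence end point.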
# S2 tox: viability counter-screen for ATXN expression inhibitors. S2 cells (HEK-293 line with an ATXN2-luciferase reporter) viability, CellTiter-Fluor protease fluorescence, 24 h. Potency, µM (top dose mostly 56.7 µM), most hits filed as cytotoxic. 400,000 compounds, 0.49% hits. AID 651635; note: nearly all actives have a fitted effect of over 40% in size
# TGFb inhibitor: TGF-b pathway inhibition. HepG2 CAGA-GFP TGF-b/SMAD3 reporter, GFP fluorescence, 18 h; TGF-beta stimulated, 500 pg/mL final. Potency, µM (series often up to 46.1 µM), without a hit: top-dose activity, negative = inhibition, hits mostly inhibitors. 410,000 compounds, 1.2% hits. AID 588855; note: % is set by controls: 0 for no effect and ±100 for the full control effect; nearly all actives have a fitted effect of over 65% in size
#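 Smad-responsive CAGA-GFP expression was quantified in HEPG2 cells exposed to compounds and 500 pg/mL final TGF-beta for 18 h at 37 degrees C; unstimulated wells defined full inhibition.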
# KB-3-1 tox: kills parental KB-3-1 adenocarcinoma cells; AID 1347075; KB-3-1 viability, CellTiter-Glo ATP luminescence, 72 h; 400,000 compounds, 1.4% hits; Potency, µM (series often up to 46.1 µM), usual class: cytotoxic; note: % is set by controls: 0 for no effect and ±100 for the full control effect; nearly all actives have a fitted effect of over 60% in size
#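 KB-3-1 cells, DMEM (no phenol red) + 10% FBS; compound by pin transfer, 72 h, 37 °C. Readout: CellTiter-Glo luminescence after 10 min. Data normalized, curve-fitted.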
# The depositor's hits bear a star; i = inactive; ? = inconclusive; nt = no result shown; ! = not confirmed by another sample; [ ] = another dose, or the depositor's remark. Compounds with a hit are over-represented: about 5.9% of the library has one in this group of screens. Calls come from the whole dose curve; as a rule, active = well fitted curve in the direction sought with a large enough effect; inconclusive = small, poorly fitted or top-dose-only effect, or another doubt; inactive = no such curve, though single readings can be large; an effect the other way counts as inactive or inconclusive. Potency is the fitted concentration of half-maximal effect.
SMILES,ATXN2 expr inh,HepG2 viability,KB-V1 cytotox,S2 tox,TGFb inhibitor,KB-3-1 tox
O=C(Nc1ccccn1)c1sc2ccccc2c1Cl,nt,nt,i,nt,nt,i
Cc1ccsc1C(=O)N(Cc1cc2ccc(F)cc2nc1N1CCC(O)CC1)CC1CCCO1 (stereo not given),nt,nt,nt,i,nt,nt
Cc1ccc(-c2nc(SCC(=O)NCC3CCCO3)c3c(=O)n(C)c(=O)n(C)c3n2)cc1 (stereo not given),5%,11%,?,i,-1%,i
COc1ccc(Cn2c(SCc3ccc(C(=O)NC4CCCCC4)cc3)nc3cccnc32)cc1,8%,-14%,?,i,5%,i
O=P(Cc1ccccc1)(c1ccccc1)c1ccccc1,2%,6%,?,?,?,i
COC(=O)[C@@]12C[C@@H](CC(=O)NCc3ccc(C)o3)C(=O)N(Cc3ccc4c(c3)OCO4)C1=CCC(C)(C)C2,nt,nt,?,nt,nt,i
OC1(c2ccc(Cl)c(Cl)c2)C[n+]2ccccc2N1Cc1ccccc1 (stereo not given),35µM*,-90%,i,nt,?,?
CCC(c1nnnn1-c1ccc2c(c1)OCCO2)N1CCN(c2ccc(C)cc2)CC1 (stereo not given),-16%,nt,i,i,nt,18µM*
CC(=O)Nc1cccc(OCc2ccc(S(=O)(=O)Cc3ccccc3)cc2)c1,4%,-1%,18µM*,i,-23%,i
CCN(CC)S(=O)(=O)c1cccc(-c2nnc(SCCCC(=O)c3ccc(F)cc3)o2)c1,nt,-6%,16µM*,nt,-3%,i
CC(=O)C[C@H]1c2cc(C(F)(F)F)ccc2S(=O)(=O)N1c1ccccc1,0%,-32%,8.2µM*!,i,?,?
Nc1c(C(=O)Nc2ccc3c(c2)OCCO3)nnn1Cc1cccc(Br)c1,5%,-17%,15µM*,?,-5%,i
Cc1cc(C=Nc2ccc(/C=C/c3ccnc4ccccc34)cc2)ccc1N(C)C,nt,-40%,i,nt,-13%,i
N#CC1=C(SCC(=O)c2ccccc2)NC2=C(C(=O)CCC2)C1c1ccco1 (stereo not given),144%,-6%,?,?,-4%,18µM*
Cc1ccc(C)c(OCC(O)CN2CCC(CN3C(=O)c4cccc5cccc(c45)C3=O)CC2)c1 (stereo not given),28µM*,-26%,2.6µM*,nt,?,18µM*
O=C(NC1CCCCC1)c1ccc(S(=O)(=O)NCc2ccco2)cc1,1%,4%,15µM*,?,22%,i
COc1ccc(C(O)(CCC(C)C)C(CN2CCOCC2)c2ccc(Cl)cc2)cc1 (stereo not given),-28%,-49%,26µM*,i,?,?
CCN(CC)S(=O)(=O)c1ccc(S(=O)(=O)Nc2ccc3c(c2)oc2ccccc23)cc1,-15%,-76%,?,i,?,i
COc1ccccc1-c1csc2ncnc(Sc3nnnn3C)c12,-18%,-13%,i,i,?,?
COC(=O)C=CC(=O)OC,12%,nt,nt,nt,nt,nt
COc1ccc(C2/C=C\CN(C(=O)C3CCCCC3)C(C)C(=O)N2Cc2ccc(F)cc2)cc1 (stereo not given),nt,-10%,nt,nt,?,nt
Cc1cccc(-c2noc(-c3c(C)noc3C)n2)c1,22%,-168%,i,i,0%,i
CN(Cc1ccccc1)S(=O)(=O)c1ccc(NC(=O)C2CCCCC2C(=O)O)cc1 (stereo not given),3%,0%,21µM*,i,1%,i
COC(=O)[C@@]1(Cc2ccc(F)cc2)[C@H]2c3cc(C(=O)N(C)C)n(Cc4ccc(C)o4)c3C[C@H]2CN1C(=O)c1ccccc1,?,nt,16µM*,nt,nt,?
COc1ccc(OC)c(C(C(=O)NC2CCCCC2)N(C(=O)c2snc(C(N)=O)c2N)c2ccccc2OC)c1 (stereo not given),-10%,-21%,i,i,10%,i
SMILES,ATXN2 expr inh,HepG2 viability,KB-V1 cytotox,S2 tox,TGFb inhibitor,KB-3-1 tox
O=C(NC1CCCCC1)N1CCN(CCc2ccccc2)CC1,-8%,-18%,18µM*,i,4%,i
COC(=O)c1ccc(NC(=O)Nc2ccc(F)c(Cl)c2)cc1,?,-47%,18µM*,?,?,i
CCOc1ccc2c(c1)OC(c1ccccc1)(C(F)(F)F)NC2=O (stereo not given),-17%,-29%,i,i,-6%,i
COc1ccc(C)cc1N(C(=O)c1snc(C(N)=O)c1N)C(C(=O)NC1CCCCC1)c1ccc(C)o1 (stereo not given),-6%,6%,21µM*,i,?,?
C=C(Cl)COc1ccc2c(CCCC)cc(=O)oc2c1,-9%,-11%,i,i,13%,i
CCCCN(CC)CCNC(=O)c1cc2c(-c3ccc(Cl)cc3)nn(C)c2s1,?,20µM*!,23µM*,nt,?,?
Cc1ccc(S(=O)(=O)c2nnn(CC(=O)Nc3ccccc3C)c2N)cc1,3%,0%,?,i,?,16µM*
CC(C)(C)OC(=O)N[C@@H](Cc1ccccc1)c1nnc(S(=O)(=O)Cc2cccc(F)c2)o1,?,-102%,18µM*,nt,11µM*,18µM*
CCCOc1ccc(C(=O)Nc2cccc(-c3nc4ccccc4[nH]3)c2)cc1,?,-8%,21µM*,?,?,?
COc1ccc(S(=O)(=O)N2CCCC(c3cc(C(=O)NCc4cccnc4)no3)C2)cc1 (stereo not given),-7%,29%,i,i,53%,i
COc1ccc(/C=N/n2cnc3c([nH]c4ccc(C)cc43)c2=O)cc1CN1CCCC1,nt,-60%,?,nt,?,?
CC(=O)NCCNc1nc(NC(C)C)nc2cc(-c3ccccc3)sc12,-21%,-28%,i,i,-7%,i
CCN(C(=O)c1c(O)c2c(Cl)cccc2n(C)c1=O)c1ccccc1,-11%,nt,nt,nt,nt,nt
CCc1ccc(-c2ccc3nnc(SCC(=O)Nc4cccc(C(C)=O)c4)n3n2)cc1,nt,-6%,nt,nt,0%,nt

# Bioassay records as filed in PubChem BioAssay.
